The full list was thinned out, with hits kept by preference.
PLAP act: human PLAP activation; actives 1.2% (n = 96,000); activation fold at 20 µM; AID 696; purified PLAP enzyme, luminescent substrate read-out; stronger effect = higher value; in the data active = activation fold above about 2
Target sequence (P05187 whole entry, looked up): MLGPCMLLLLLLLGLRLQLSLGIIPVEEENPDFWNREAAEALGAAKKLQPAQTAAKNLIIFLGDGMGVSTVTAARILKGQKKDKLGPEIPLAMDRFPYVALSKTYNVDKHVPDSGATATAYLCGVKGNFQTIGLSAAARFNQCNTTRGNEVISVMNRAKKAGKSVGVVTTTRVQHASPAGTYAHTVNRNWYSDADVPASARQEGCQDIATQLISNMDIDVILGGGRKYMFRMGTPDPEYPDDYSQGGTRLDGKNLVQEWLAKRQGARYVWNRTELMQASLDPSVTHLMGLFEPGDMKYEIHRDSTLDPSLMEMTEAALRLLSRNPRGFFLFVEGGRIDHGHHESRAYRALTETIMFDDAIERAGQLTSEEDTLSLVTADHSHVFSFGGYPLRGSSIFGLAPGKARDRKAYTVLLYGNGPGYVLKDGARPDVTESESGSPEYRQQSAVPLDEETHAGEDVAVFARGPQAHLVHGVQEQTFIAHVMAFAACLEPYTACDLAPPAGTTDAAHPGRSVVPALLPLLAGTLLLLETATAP
hDAT+cocaine: changed human dopamine transporter uptake under cocaine IC80; LLC-PK1 hDAT cells, [14C]-dopamine uptake with cocaine IC80; actives deviate in either direction; B-score at 10 µM; actives 1.3% (n = 110,000); AID 449768;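 active = Z score or B-score, a plate-position-corrected score, falls beyond the plate's 99.7% confidence bounds, in either direction; inactive = both scores lie inside the 99.7% bounds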;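 also: scored against the spread of the other compound wells on the same plate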
Calb biofilm kill: kills Candida albicans biofilms; C. albicans biofilm + clotrimazole, Alamar Blue; inhibition, % at 6 µM; actives 0.14% (n = 85,000); AID 834;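 active = inhibition above 20%; inactive = inhibition below 20%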;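 also: preformed 24 hr biofilms exposed to compound for 48 hr; 0% = biofilm without compound and 100% = blank killed by clotrimazole plus chlorhexidine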
TNAP act mid DEA: human TNAP activation, intermediate phosphate acceptor; P05186; purified TNAP, CDP-star luminescence, 100 mM DEA, 30 min; stronger effect = higher value; scale: 0 levamisole-inhibited, 1 vehicle-only enzyme; activation factor at 20 µM; 64,000 tested, under 10 active; AID 813;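 active = activation factor of at least 2 at 20 µM, relative to controls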
HePTP inhibitor: human HePTP phosphatase inhibition; inhibition, % at 20 µM; AID 521; actives 0.64% (n = 110,000); recombinant HePTP phosphatase activity, OD absorbance; in the data active = inhibition above about 50%;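 also: plate controls were vehicle for no effect and reference inhibitor for full effect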
D1 allo mod: allosterically modulates the human D1 dopamine receptor; HEK293 D1, CRE-luciferase, dopamine EC30 potentiation; actives deviate in either direction; B-score at 10 µM; AID 641; actives 5.9% (n = 58,000); P21728;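 active = luminescence count or its row- and column-corrected plate score outside the 99.7% band of the plate's sample wells, on either side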
D1 PAM confirm: D1 receptor (human) allosteric modulation, confirmed; AID 642; luminescence at 10 µM; actives 88% (n = 2,200); HEK293 D1 CRE-luciferase, dopamine EC30 potentiation; stronger effect = higher value; shares compounds with D1 allo mod;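 active = luminescence in either of two replicates above the same-plate mean plus 3 SD of the low-dose dopamine control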
D1 ag no DA: secondary test of D1 modulators: activity without dopamine; luminescence at 10 µM; shares compounds with D1 allo mod; AID 646; actives 0.8% (n = 1,900); HEK293 D1 CRE-luciferase, luminescence, no dopamine; stronger effect = higher value; in the data active = luminescence above about 3900
Isoprot counter: isoproterenol response counter-screen activity for D1 modulators. actives 63% (n = 2,200). HEK293 D1 CRE-luciferase, isoproterenol EC30 counter-screen; stronger effect = higher value. luminescence at 10 µM. shares compounds with D1 allo mod;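 active = luminescence in either replicate above plate mean of wells with a partly effective reference agonist dose plus 3 SD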;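 also: isoproterenol raises cAMP through native beta-adrenoceptor Gs so signal bypasses D1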
An asterisk follows results filed as active.

COc1ccc(N(CC(=O)N/N=C\c2ccccc2O)S(=O)(=O)c2ccc(C)c([N+](=O)[O-])c2)cc1 was read as HePTP inhibitor -16.
`CCc1ccc2oc(=O)cc(CN3CCC(C)CC3)c2c1` gave PLAP act 1, hDAT+cocaine 0.023, Calb biofilm kill 6, TNAP act mid DEA 0.9, HePTP inhibitor -10, D1 allo mod 5.9*, D1 PAM confirm 10276*, D1 ag no DA 1600 and Isoprot counter 3548*.
`COc1ccccc1C(=O)N1CCN(Cc2ccccc2Cl)CC1` gave HePTP inhibitor -8.
For Cc1ccc(N2C(=O)NC(=O)/C(=C\c3ccc(O)c(I)c3)C2=O)cc1 the results were HePTP inhibitor -2.
COc1ccc(-c2cc3nc(C)cc(NCCO)n3n2)cc1 was read as PLAP act 1, hDAT+cocaine -0.14, Calb biofilm kill 8, TNAP act mid DEA 0.9 and HePTP inhibitor 10.
Screening CCOC(=O)/C=C1\NC(C)(C)Cc2cc(OC)c(O)cc21 returned PLAP act 1.3, hDAT+cocaine -0.27, Calb biofilm kill 0, TNAP act mid DEA 1, HePTP inhibitor 2, D1 allo mod 4*, D1 PAM confirm 8420*, D1 ag no DA 1572 and Isoprot counter 2916.
Screening NS(=O)(=O)c1ccc(CNC(=S)Nc2ccc(F)cc2)cc1 returned HePTP inhibitor -9.
CCSc1nc2c(c(=O)n1CC)SC(C)C2 (stereo not drawn) was read as PLAP act 1.2, hDAT+cocaine 0.084, Calb biofilm kill 10, TNAP act mid DEA 0.9, HePTP inhibitor 8, D1 allo mod 5.5*, D1 PAM confirm 12712*, D1 ag no DA 1732 and Isoprot counter 3016.
CSc1nnc(-c2cccs2)n1-c1ccccc1 was read as PLAP act 0.9, hDAT+cocaine 1.6, TNAP act mid DEA 1, HePTP inhibitor 6, D1 allo mod 3.7*, D1 PAM confirm 17328*, D1 ag no DA 1712 and Isoprot counter 3412*.
Screening O=C1NC(=O)N(c2ccccc2)C(=O)/C1=C\c1ccc(-c2cccc(C(=O)O)c2)o1 returned HePTP inhibitor 16.
Screening Cc1ccc(C)c(NC(=O)C(=O)NCc2ccccc2Cl)c1 returned HePTP inhibitor 11.
`COc1cc(/C=C2/N=C(c3ccccc3)OC2=O)cc(Cl)c1OC(C)=O` gave HePTP inhibitor -3.
`O=C(CSCCO)Nc1ccc(C2CCCCC2)cc1` gave PLAP act 1.2, hDAT+cocaine 3.1*, Calb biofilm kill 2, TNAP act mid DEA 0.9, HePTP inhibitor 6 and D1 allo mod -1.3.
`O=C(CCC(=O)Nc1nnc(C2CCCCC2)s1)NCc1cccs1` gave PLAP act 1, hDAT+cocaine -0.78, Calb biofilm kill 5, TNAP act mid DEA 0.9, HePTP inhibitor 2, D1 allo mod 3.8*, D1 PAM confirm 5740, D1 ag no DA 1656 and Isoprot counter 2568.
For CCNc1nc(Oc2ccc(=O)n(-c3ccccc3)n2)nc(N2CCOCC2)n1 the results were PLAP act 1.3, hDAT+cocaine 1.3, Calb biofilm kill 7, TNAP act mid DEA 0.9, HePTP inhibitor 11, D1 allo mod 10*, D1 PAM confirm 18936*, D1 ag no DA 1592 and Isoprot counter 4968*.
Screening CC(C)(C)c1ccc(-c2nc(-c3ccncc3)no2)cc1 returned hDAT+cocaine -0.18, Calb biofilm kill 1, TNAP act mid DEA 0.9, HePTP inhibitor 10 and D1 allo mod -0.48.
N#CCCn1c2ccccc2c2nc3ccccc3nc21 was read as PLAP act 1.1, hDAT+cocaine -0.11, Calb biofilm kill -1, TNAP act mid DEA 0.9, HePTP inhibitor 6, D1 allo mod 14*, D1 PAM confirm 19256*, D1 ag no DA 1672 and Isoprot counter 3704*.
Cc1oc2ccc(OCC(N)=O)cc2c1C(=O)OC(C)C was read as PLAP act 1.4, hDAT+cocaine -0.43, TNAP act mid DEA 1, HePTP inhibitor 11, D1 allo mod 4.6*, D1 PAM confirm 6628*, D1 ag no DA 1556 and Isoprot counter 2732.
For Cc1cc(C)n2nc3nc(N4CCCC4)nc(-c4ccccc4)c3c2n1 the results were PLAP act 1.5, Calb biofilm kill 4, TNAP act mid DEA 1, HePTP inhibitor -9, D1 allo mod 4.8*, D1 PAM confirm 7140*, D1 ag no DA 1568 and Isoprot counter 3364*.
`CC(/C=C/c1ccccc1)=NNC(=O)c1ccc(Cl)cc1O` gave HePTP inhibitor -9.
For CC1(C)Cc2nc(N3CCOCC3)c(C#N)cc2CO1 the results were PLAP act 1, hDAT+cocaine -0.83, Calb biofilm kill 10, TNAP act mid DEA 0.9, HePTP inhibitor -2, D1 allo mod 2.8*, D1 PAM confirm 9156* and Isoprot counter 2624.
For CCOC(=O)NC(Nc1ccc(F)cc1)C(Cl)(Cl)Cl (stereo not drawn) the results were HePTP inhibitor 10.
For COc1ccc2c(c1)c1ncn(Cc3ccco3)c(=O)c1n2C the results were PLAP act 1.3, hDAT+cocaine 0.044, Calb biofilm kill 5, TNAP act mid DEA 0.9, HePTP inhibitor -4, D1 allo mod 7.5*, D1 PAM confirm 12892*, D1 ag no DA 1532 and Isoprot counter 3304*.
`C=CCNC(=O)C(=O)N/N=C/c1ccc2c(c1)OCCO2` gave HePTP inhibitor -17.
For COc1ccc2c(c1)[nH]c1c(=O)n(Cc3ccco3)cnc12 the results were PLAP act 0.9.
O=C(CSc1nc2ccccc2o1)Nc1nc2ccc(Br)cc2s1 was read as PLAP act 1.2 and hDAT+cocaine 0.55.

Compound activity (PubChem BioAssay)
